# Experimental data: PubChem BioAssay (NCI)
# The panel holds about 79,000 compounds, 15% with a hit somewhere; the sample as a whole holds those more often. Unmarked numbers belong to inactive results. Activity calls are given as the source filed them. Cut-off read from the data, not from the text of the source: active = growth inhibition above about 70%; inactive = the rest.
# Assay: NCI Yeast Anticancer Drug Screen. Data for the sgs1 mgt1 strain (AID 161);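 note: 0% = growth of cultures given vehicle only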
# Details: S. cerevisiae sgs1 mgt1 strain, at 50.0 µM, stronger effect = higher value
# How it was run: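 Genetically altered yeast, compound exposure, growth inhibition relative to vehicle.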
row,Compound,growth inhibition
1,CC(=O)CC(C)=O,-3%
2,CCCCCCCCCCCCP(=O)(O)OCC(N)C(=O)O (stereo not given),1.5%
3,COc1ccc(C)cc1C(CC(=O)O)CC(=O)N(CCCl)CCCl (stereo not given),6.05%
4,COc1ccc2c(c1OC(C)=O)C1=CC(=O)CCC13CCNC3C2 (stereo not given),-13.9%
5,N#CCC#N,16.3%
6,NC(=O)c1cccc([As]=O)c1 (stereo not given),13.8%
7,[Cl][Rh]([Cl])([Cl])[Cl].[NH-]CC[NH-],15.7%
8,CC(C)NC(=O)C(Cl)CCl (stereo not given),18.3%
9,CC1=C2C(=O)C(C)(C)C=C2C(=O)[C@](C)(O)C12CC2,68%
10,COc1ccc(N=NC(=O)NC(CC(C)C)C(=O)NC(C)C(=O)O)cc1 (stereo not given),-8.5%
11,C1CC[N-]CC1.C1CC[N-]CC1.[Cl][Pt+2]([Cl])([Cl])[Cl],7.8%
12,O=C(O)Cc1ccc2c(c1)OCO2,28.1%
13,CC1OC(=O)C(C(C)C)NC(=O)C(C(C)C)OC(=O)C(C(C)C)NC(=O)C(C)OC(=O)C(C(C)C)NC(=O)C(C(C)C)OC(=O)C(C(C)C)NC(=O)C(C)OC(=O)C(C(C)C)NC(=O)C(C(C)C)OC(=O)C(C(C)C)NC1=O (stereo not given),45.9%
14,CCCCCC(N)CC(=O)O (stereo not given),4.25%
15,CCOP(=O)(O)C1CCCC(C)[N-]1.CCOP(=O)(O)C1CCCC(C)[N-]1.[Cu+2] (stereo not given),31.7%
16,COc1ccn(C)c(=O)c1C#N,-6.35%
17,Cc1ccc(-c2cc(C)n(C)[n+]2C)cc1,8.7%
18,Clc1ccc([C@H]2N[C@@H]2c2ccccn2)cc1,13.7%
19,Oc1ccc(Nc2ncnc3nc[nH]c23)cc1CN(CCCl)CCCl,3.95%
20,CC1=C(C)C(=O)O[C@@H]([C@](C)(O)[C@]2(O)CC[C@@]3(O)[C@@H]4C[C@H]5O[C@]56CC=CC(=O)[C@]6(C)[C@H]4CC[C@]23C)C1,43.8%

row,Compound,growth inhibition
1,COc1cc(/C=C(\C)[N+](=O)[O-])cc(OC)c1,34%
2,N.N.N.N.O=N[O-].O=N[O-].[Cl-].[Co+3],2.55%
3,O=C(CI)NCCNC(=O)CI,21.4%
4,C=C1CC2C3CC=C4CC(OC(C)=O)CCC4(C)C3CCC2(C)C1=O (stereo not given),6.15%
5,CCOP1(=O)C=C(C)C(Cl)=C(C)C1 (stereo not given),11%
6,Nc1ccc(C(=O)O)cc1[As](O)O,5.95%
7,C1CCC(NC2CCCC2)CC1,32.6%
8,CCOC(=O)c1cc2c(cn1)[nH]c1ccccc12,43.4%
9,CCc1cc(C)cc2[n+]1CC=C2C,6.85%
10,CCOP(=S)(OCC)Oc1ccc2c(c1)OC(=O)C1(Cl)C2(C)C2(Cl)C(=O)Oc3cc(OP(=S)(OCC)OCC)ccc3C12C (stereo not given),3.45%
11,CC(=O)CCNC1(c2ccccc2)CCCCC1,-2.65%
12,O=P(Oc1ccccc1)(Oc1ccccc1)C(O)c1ccccc1 (stereo not given),16.8%
13,CCC1CC[N-]CC1.CCC1CC[N-]CC1.CCC1CC[N-]CC1.CCC1CC[N-]CC1.N#C[S-].N#C[S-].[Co],34%
14,COc1ccc2c(c1OC)C13CCN(C)C(C2)C12C=CC(=O)C3c1c(OC)ccc(OC)c12 (stereo not given),24.2%
15,O=C(O)C(CP(=O)(O)O)=C(Cl)Cl,-13.9%
16,O=C(O)C(Cl)C(=O)O,9%
17,O[As](O)O.S=C(S)c1ccccc1S,18.7%
18,CC1(c2cccc(N(CCCl)CCCl)c2)NC(=O)NC1=O (stereo not given),13.2%
19,N#Cc1ccc(C(Cl)(Cl)Cl)cc1,-5.8%
20,[C-]#[O+].[C-]#[O+].[C-]#[O+].[CH3][Sn]([c]1ccccc1)[c]1ccccc1.[W].[c-]1[c-][c-][cH-][c-]1,98.5% (active)

# Assay: NCI Yeast Anticancer Drug Screen. Data for the cln2 rad14 strain (AID 165);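 note: 0% = growth equal to vehicle treated cultures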
# Details: S. cerevisiae cln2 rad14 strain, at 50.0 µM, stronger effect = higher value
# How it was run: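 The screen exposed genetically defined yeast (cln2 rad14) to test compounds and scored growth inhibition relative to vehicle-treated controls.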
row,Compound,growth inhibition
1,CC(=O)CC(C)=O,-11.3%
2,CCCCCCCCCCCCP(=O)(O)OCC(N)C(=O)O (stereo not given),-7.1%
3,COc1ccc(C)cc1C(CC(=O)O)CC(=O)N(CCCl)CCCl (stereo not given),17.7%
4,COc1ccc2c(c1OC(C)=O)C1=CC(=O)CCC13CCNC3C2 (stereo not given),27.2%
5,N#CCC#N,-3.1%
6,NC(=O)c1cccc([As]=O)c1 (stereo not given),-18.6%
7,[Cl][Rh]([Cl])([Cl])[Cl].[NH-]CC[NH-],-17.4%
8,CC(C)NC(=O)C(Cl)CCl (stereo not given),11.5%
9,CC1=C2C(=O)C(C)(C)C=C2C(=O)[C@](C)(O)C12CC2,55.2%
10,COc1ccc(N=NC(=O)NC(CC(C)C)C(=O)NC(C)C(=O)O)cc1 (stereo not given),-19.6%
11,C1CC[N-]CC1.C1CC[N-]CC1.[Cl][Pt+2]([Cl])([Cl])[Cl],-48.9%
12,O=C(O)Cc1ccc2c(c1)OCO2,12.2%
13,CC1OC(=O)C(C(C)C)NC(=O)C(C(C)C)OC(=O)C(C(C)C)NC(=O)C(C)OC(=O)C(C(C)C)NC(=O)C(C(C)C)OC(=O)C(C(C)C)NC(=O)C(C)OC(=O)C(C(C)C)NC(=O)C(C(C)C)OC(=O)C(C(C)C)NC1=O (stereo not given),25.1%
14,CCCCCC(N)CC(=O)O (stereo not given),8.1%
15,CCOP(=O)(O)C1CCCC(C)[N-]1.CCOP(=O)(O)C1CCCC(C)[N-]1.[Cu+2] (stereo not given),45.2%
16,COc1ccn(C)c(=O)c1C#N,5.6%
17,Cc1ccc(-c2cc(C)n(C)[n+]2C)cc1,-20.9%
18,Clc1ccc([C@H]2N[C@@H]2c2ccccn2)cc1,-8.45%
19,Oc1ccc(Nc2ncnc3nc[nH]c23)cc1CN(CCCl)CCCl,-45.4%
20,CC1=C(C)C(=O)O[C@@H]([C@](C)(O)[C@]2(O)CC[C@@]3(O)[C@@H]4C[C@H]5O[C@]56CC=CC(=O)[C@]6(C)[C@H]4CC[C@]23C)C1,27.3%

row,Compound,growth inhibition
1,COc1cc(/C=C(\C)[N+](=O)[O-])cc(OC)c1,58.2%
2,N.N.N.N.O=N[O-].O=N[O-].[Cl-].[Co+3],36.1%
3,O=C(CI)NCCNC(=O)CI,20.6%
4,C=C1CC2C3CC=C4CC(OC(C)=O)CCC4(C)C3CCC2(C)C1=O (stereo not given),0.55%
5,CCOP1(=O)C=C(C)C(Cl)=C(C)C1 (stereo not given),-14.3%
6,Nc1ccc(C(=O)O)cc1[As](O)O,-6.4%
7,C1CCC(NC2CCCC2)CC1,59%
8,CCOC(=O)c1cc2c(cn1)[nH]c1ccccc12,0%
9,CCc1cc(C)cc2[n+]1CC=C2C,21.7%
10,CCOP(=S)(OCC)Oc1ccc2c(c1)OC(=O)C1(Cl)C2(C)C2(Cl)C(=O)Oc3cc(OP(=S)(OCC)OCC)ccc3C12C (stereo not given),15.1%
11,CC(=O)CCNC1(c2ccccc2)CCCCC1,-0.65%
12,O=P(Oc1ccccc1)(Oc1ccccc1)C(O)c1ccccc1 (stereo not given),0.65%
13,CCC1CC[N-]CC1.CCC1CC[N-]CC1.CCC1CC[N-]CC1.CCC1CC[N-]CC1.N#C[S-].N#C[S-].[Co],15.3%
14,COc1ccc2c(c1OC)C13CCN(C)C(C2)C12C=CC(=O)C3c1c(OC)ccc(OC)c12 (stereo not given),18.8%
15,O=C(O)C(CP(=O)(O)O)=C(Cl)Cl,-8.95%
16,O=C(O)C(Cl)C(=O)O,-26.4%
17,O[As](O)O.S=C(S)c1ccccc1S,28%
18,CC1(c2cccc(N(CCCl)CCCl)c2)NC(=O)NC1=O (stereo not given),3.9%
19,N#Cc1ccc(C(Cl)(Cl)Cl)cc1,-25.4%
20,[C-]#[O+].[C-]#[O+].[C-]#[O+].[CH3][Sn]([c]1ccccc1)[c]1ccccc1.[W].[c-]1[c-][c-][cH-][c-]1,97.5% (active)
